# Source: the supplement of paper PMC8728848
# This is one part of a sample in which the strongest signals are shown more often than they occur.
# Tests used:
# Assay in all cases: glycan array binding signal (z-score within array); higher = stronger binding
# [1] = tested on: Gal6S(b1-4)GlcNAc; conditions: glycan notation: IUPAC condensed, linker removed
# In short: (§1)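 Columns mapping to the same glycan were averaged after glycan names were converted to IUPAC-condensed notation. The data come from 3228 arrays in the Consortium for Functional Glycomics database, limited to those with an available protein sequence. Binding is reported as a within-array Z-score averaged across arrays of one protein sequence and across linkers.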
# [2] = tested on: Gal3S6S(b1-4)GlcNAc; conditions: glycan notation: IUPAC condensed, linker removed
# In short: as §1
# [3] = tested on: Gal3S(b1-4)Glc; conditions: glycan notation: IUPAC condensed, linker removed
# In short: as §1
# [4] = tested on: Gal6S(b1-3)GlcNAc; conditions: glycan notation: IUPAC condensed, linker removed
# In short: as §1
# [5] = tested on: Gal3S6S(b1-4)GlcNAc6S; conditions: glycan notation: IUPAC condensed, linker removed
# In short: as §1
# [6] = tested on: Gal3S(b1-4)[Fuc(a1-3)]Glc; conditions: glycan notation: IUPAC condensed, linker removed
# In short: as §1
# [7] = tested on: Gal4S6S(b1-4)GlcNAc; conditions: glycan notation: IUPAC condensed, linker removed
# In short: as §1
# [8] = tested on: Gal3S(b1-4)[Fuc(a1-3)]Glc6S; conditions: glycan notation: IUPAC condensed, linker removed
# In short: as §1
# [9] = tested on: Gal3S(b1-4)[Fuc(a1-3)]GlcNAc6S; conditions: glycan notation: IUPAC condensed, linker removed
# In short: as §1
# [10] = tested on: Gal3S(b1-4)[Fuc(a1-3)]GlcNAc; conditions: glycan notation: IUPAC condensed, linker removed; mutation: R125K
# In short: as §1
# Chain of Aggrecan (Rattus norvegicus), NP_071526 (chain, as listed by the source): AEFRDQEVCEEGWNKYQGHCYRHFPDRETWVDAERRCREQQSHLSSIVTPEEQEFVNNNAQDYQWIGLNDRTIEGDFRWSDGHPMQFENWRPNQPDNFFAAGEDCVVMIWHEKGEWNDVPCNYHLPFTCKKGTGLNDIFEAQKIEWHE
# Chain of 6RG (Lolium perenne), B9U140 (B9U140 entry or part of it): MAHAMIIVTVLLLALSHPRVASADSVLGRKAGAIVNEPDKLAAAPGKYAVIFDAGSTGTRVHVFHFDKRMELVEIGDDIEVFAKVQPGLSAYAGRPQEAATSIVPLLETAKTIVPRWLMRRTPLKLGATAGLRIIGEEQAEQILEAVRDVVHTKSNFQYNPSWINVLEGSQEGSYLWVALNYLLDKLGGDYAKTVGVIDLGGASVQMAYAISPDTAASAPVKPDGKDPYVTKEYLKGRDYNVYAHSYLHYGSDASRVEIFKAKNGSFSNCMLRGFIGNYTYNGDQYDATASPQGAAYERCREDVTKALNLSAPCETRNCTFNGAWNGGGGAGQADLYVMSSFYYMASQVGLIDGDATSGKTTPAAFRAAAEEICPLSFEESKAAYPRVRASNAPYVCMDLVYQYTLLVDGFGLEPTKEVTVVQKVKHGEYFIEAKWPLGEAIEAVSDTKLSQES
# Chain of PILRa (Mus musculus), Q2YSF3 (Q2YSF3 entry or part of it): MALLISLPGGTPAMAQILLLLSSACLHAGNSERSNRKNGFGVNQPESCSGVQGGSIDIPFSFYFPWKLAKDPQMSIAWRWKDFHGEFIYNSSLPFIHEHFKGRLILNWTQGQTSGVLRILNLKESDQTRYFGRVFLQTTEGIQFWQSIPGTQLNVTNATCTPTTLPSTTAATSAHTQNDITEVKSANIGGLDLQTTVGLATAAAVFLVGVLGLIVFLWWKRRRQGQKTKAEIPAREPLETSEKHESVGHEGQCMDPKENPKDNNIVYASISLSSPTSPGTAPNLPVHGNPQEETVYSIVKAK
# Chain of CHI3L1 (Homo sapiens), P36222 (P36222 whole entry): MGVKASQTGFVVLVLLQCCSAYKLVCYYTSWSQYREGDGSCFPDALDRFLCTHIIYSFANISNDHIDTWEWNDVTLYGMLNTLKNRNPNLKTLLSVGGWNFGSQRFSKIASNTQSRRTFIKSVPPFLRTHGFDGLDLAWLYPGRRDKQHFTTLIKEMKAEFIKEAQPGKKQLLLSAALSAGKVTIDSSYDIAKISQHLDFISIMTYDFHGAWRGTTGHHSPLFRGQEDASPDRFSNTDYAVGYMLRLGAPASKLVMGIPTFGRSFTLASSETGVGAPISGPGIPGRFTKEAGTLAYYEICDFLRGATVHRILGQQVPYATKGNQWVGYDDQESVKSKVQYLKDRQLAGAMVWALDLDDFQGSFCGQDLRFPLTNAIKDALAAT
# Chain of SRLC (Mus musculus), Q8VIF6 (Q8VIF6 other isoform, or with tags, fused parts or gaps): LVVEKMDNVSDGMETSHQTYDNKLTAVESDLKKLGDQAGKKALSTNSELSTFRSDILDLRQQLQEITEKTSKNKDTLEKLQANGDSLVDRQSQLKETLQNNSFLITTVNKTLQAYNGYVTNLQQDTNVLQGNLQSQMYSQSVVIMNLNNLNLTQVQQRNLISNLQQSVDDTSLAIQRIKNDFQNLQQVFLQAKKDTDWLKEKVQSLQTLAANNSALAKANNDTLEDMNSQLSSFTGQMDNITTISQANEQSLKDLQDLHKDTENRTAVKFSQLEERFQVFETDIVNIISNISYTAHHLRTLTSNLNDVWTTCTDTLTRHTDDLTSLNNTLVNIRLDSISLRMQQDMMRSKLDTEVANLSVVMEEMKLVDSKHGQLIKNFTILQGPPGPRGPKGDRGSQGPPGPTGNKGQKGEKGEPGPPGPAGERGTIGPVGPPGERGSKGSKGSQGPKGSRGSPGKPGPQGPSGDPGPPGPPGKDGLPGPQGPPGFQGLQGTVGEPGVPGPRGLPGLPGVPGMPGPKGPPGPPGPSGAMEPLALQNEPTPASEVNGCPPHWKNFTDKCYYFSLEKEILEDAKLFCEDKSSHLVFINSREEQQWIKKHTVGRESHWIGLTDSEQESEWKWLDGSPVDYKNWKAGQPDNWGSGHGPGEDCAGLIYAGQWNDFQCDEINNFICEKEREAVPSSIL
# Chain of PILRb (Mus musculus), Q2YSF2 (Q2YSF2 entry or part of it): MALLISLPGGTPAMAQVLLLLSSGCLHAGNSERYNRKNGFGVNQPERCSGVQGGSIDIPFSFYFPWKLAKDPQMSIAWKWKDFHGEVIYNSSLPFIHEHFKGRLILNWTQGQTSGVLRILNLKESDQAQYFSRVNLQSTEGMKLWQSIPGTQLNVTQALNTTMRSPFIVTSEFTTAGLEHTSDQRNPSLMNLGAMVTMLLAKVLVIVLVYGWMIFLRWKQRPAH
# Chain of wLAT-1A (Homo sapiens), Q01650 (Q01650 whole entry): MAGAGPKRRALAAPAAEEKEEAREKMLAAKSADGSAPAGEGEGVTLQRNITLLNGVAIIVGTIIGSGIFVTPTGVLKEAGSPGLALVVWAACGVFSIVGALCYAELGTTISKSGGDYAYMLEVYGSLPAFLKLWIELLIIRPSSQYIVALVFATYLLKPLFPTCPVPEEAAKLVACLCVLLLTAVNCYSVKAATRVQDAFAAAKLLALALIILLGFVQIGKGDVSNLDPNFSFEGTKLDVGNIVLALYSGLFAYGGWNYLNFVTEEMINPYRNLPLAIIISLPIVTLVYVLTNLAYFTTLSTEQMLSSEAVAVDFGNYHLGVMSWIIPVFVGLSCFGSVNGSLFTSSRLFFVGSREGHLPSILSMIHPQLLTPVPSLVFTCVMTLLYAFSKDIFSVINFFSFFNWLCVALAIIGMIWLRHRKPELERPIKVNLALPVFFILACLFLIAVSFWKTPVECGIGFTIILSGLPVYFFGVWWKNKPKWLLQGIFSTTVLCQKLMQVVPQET
# Chain of Regenerating Gene IV (Homo sapiens), Q9BYZ8 (Q9BYZ8 whole entry, looked up): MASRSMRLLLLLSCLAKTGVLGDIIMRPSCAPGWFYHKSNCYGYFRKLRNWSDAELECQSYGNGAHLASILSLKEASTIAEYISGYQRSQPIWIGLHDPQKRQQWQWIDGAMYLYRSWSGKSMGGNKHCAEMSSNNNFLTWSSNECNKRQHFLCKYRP
# Chain of C3b (Homo sapiens), P01024 (P01024 23-667): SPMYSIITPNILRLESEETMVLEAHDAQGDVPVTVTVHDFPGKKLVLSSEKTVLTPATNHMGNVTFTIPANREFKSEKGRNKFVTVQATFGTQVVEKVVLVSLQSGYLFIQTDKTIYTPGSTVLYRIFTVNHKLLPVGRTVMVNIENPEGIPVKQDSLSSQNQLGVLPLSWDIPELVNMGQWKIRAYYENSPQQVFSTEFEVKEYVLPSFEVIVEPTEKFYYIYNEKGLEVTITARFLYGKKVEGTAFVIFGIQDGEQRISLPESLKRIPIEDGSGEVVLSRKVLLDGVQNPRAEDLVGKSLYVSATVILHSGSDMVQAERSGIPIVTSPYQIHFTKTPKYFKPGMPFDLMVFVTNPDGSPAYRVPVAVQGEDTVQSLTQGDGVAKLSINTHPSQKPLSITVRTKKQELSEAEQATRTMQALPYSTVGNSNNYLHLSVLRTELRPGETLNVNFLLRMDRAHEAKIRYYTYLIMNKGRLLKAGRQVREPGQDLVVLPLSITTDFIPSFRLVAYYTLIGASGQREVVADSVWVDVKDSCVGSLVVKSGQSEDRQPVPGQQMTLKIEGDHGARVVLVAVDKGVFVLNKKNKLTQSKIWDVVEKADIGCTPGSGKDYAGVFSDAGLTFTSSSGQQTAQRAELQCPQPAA
# Chain of CHT (Homo sapiens) (chain, as listed by the source): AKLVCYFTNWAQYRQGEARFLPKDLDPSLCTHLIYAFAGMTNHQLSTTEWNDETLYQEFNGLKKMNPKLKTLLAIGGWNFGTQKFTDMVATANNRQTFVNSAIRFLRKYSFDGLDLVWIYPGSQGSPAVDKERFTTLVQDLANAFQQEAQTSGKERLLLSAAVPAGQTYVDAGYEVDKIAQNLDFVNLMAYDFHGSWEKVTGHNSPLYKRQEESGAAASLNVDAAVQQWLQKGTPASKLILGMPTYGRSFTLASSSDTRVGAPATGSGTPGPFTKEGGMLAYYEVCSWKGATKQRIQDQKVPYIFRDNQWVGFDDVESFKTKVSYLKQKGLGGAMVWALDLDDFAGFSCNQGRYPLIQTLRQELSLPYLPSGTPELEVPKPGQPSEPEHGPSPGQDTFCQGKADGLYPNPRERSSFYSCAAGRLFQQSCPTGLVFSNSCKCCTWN
substance,measurement,setting,value
"wLAT-1A (Homo sapiens), Q01650",glycan array binding signal (z-score),[1],3.6
CHT (Homo sapiens),glycan array binding signal (z-score),"[2]; mutation: D138V, E140I",-0.059
"PILRa (Mus musculus), Q2YSF3",glycan array binding signal (z-score),[3],0.049
same,glycan array binding signal (z-score),[4],1.62
"SRLC (Mus musculus), Q8VIF6",glycan array binding signal (z-score),[5],0.13
"CHI3L1 (Homo sapiens), P36222",glycan array binding signal (z-score),[6],0.014
MpAFP RI GFP (Marinomonas primoryensis),glycan array binding signal (z-score),[3],0.469
"Regenerating Gene IV (Homo sapiens), Q9BYZ8",glycan array binding signal (z-score),[2],0.332
"PILRb (Mus musculus), Q2YSF2",glycan array binding signal (z-score),[6],0.773
"Aggrecan (Rattus norvegicus), NP_071526",glycan array binding signal (z-score),[2],-0.034
same,glycan array binding signal (z-score),[7],-0.024
same,glycan array binding signal (z-score),[1],0.061
"Siglec-8 (Homo sapiens), Q9NYZ4",glycan array binding signal (z-score),[8],0.077
same,glycan array binding signal (z-score),[9],-0.171
same,glycan array binding signal (z-score),[10],0.148
"C3b (Homo sapiens), P01024",glycan array binding signal (z-score),[2],-0.743
"6RG (Lolium perenne), B9U140",glycan array binding signal (z-score),[5],2.09
same,glycan array binding signal (z-score),[7],1.06
